High-throughput results deposited in PubChem BioAssay by National Center for Advancing Translational Sciences (NCATS).
DT40 TDP1 no CPT: qHTS for Inhibitors of human tyrosyl-DNA phosphodiesterase 1 (TDP1): qHTS in cells in absence of CPT; DT40 Tdp1-/- hTDP1 cells, no CPT, ATP luminescence, 48 h; Potency, µM (doses to about 46.2 µM), hits mostly inhibitors; 15% of 420,000 active; also: nearly all actives have a fitted effect of over 55% in size
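Camptothecin absent (DMSO only). Human TDP1-complemented DT40 knockout cells, 400 cells/well, 37 °C for minimum 48 hr; ATP measured via CellTiter-Glo, 30 min dark incubation, luminescence.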
KB-V1 cytotox: KB-V1 MDR subline cytotoxicity; AID 1347076; KB-V1 MDR cells viability, CellTiter-Glo, 72 h; 3.4% of 400,000 active; Potency, µM (series often up to 46.1 µM), most hits filed as cytotoxic; also: nearly all actives have a fitted effect of over 60% in size
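qHTS viability screen in drug-selected KB-V1 MDR cells: 72 h compound treatment at 37 degrees C, ATP luminescence end point.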
KB-3-1 tox: KB-3-1 parental cell cytotoxicity; 1.4% of 400,000 active; KB-3-1 viability, CellTiter-Glo ATP luminescence, 72 h; AID 1347075; Potency, µM (top dose mostly 46.1 µM), most hits filed as cytotoxic; also: nearly all actives have a fitted effect of over 60% in size
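72 h, 37 °C compound treatment of KB-3-1 parental cells; CellTiter-Glo added, 10 min, luminescence read. Data corrected against DMSO-only plates and normalized before curve fitting.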
HT1080 IDH1KD tx: kills HT-1080 cells with IDH1 knockdown; AID 686971; Potency, µM (titrated, usually from 46.1 µM), hits mostly cytotoxic; 2% of 360,000 active; HT-1080 IDH1 knockdown viability, ATP luminescence, 48 h
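After a 2 h attachment period, IDH1KD HT-1080 cells took pin-transferred compound for 48 h at 37 °C; ATP-based luminescence after 10 min room-temperature reagent incubation reported viability.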
HT1080-NT tox: kills 2HG-producing HT-1080-NT fibrosarcoma cells. HT-1080-NT fibrosarcoma viability, CellTiter-Glo ATP luminescence, 48 h. Potency, µM (top dose mostly 46.1 µM), usual class: cytotoxic. 1.6% of 360,000 active;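 also: NT is the 2HG producing partner of a matched IDH1 knockdown line; nearly all actives have a fitted effect of over 55% in size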
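Compounds were tested in concentration-response format on HT-1080-NT cells for 48 hours at 37 degrees C. Cell viability came from CellTiter-Glo luminescence; curves were classified by r2, response magnitude and activity.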
DT40 TDP1 CPT: DT40-hTDP1 cell growth loss with CPT; 12% of 420,000 active; Potency, µM (series often up to 46.2 µM), usual class: inhibitors; chicken DT40 Tdp1-/-;hTDP1 cells + 20 nM CPT, ATP luminescence, 48 h; also: nearly all actives have a fitted effect of over 55% in size
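Cell growth measured by CellTiter-Glo luminescence after a minimum 48 h, 37 C compound exposure with 20 nM CPT in Tdp1-knockout DT40 cells stably expressing hTDP1, seeded 400/well; qHTS titration format.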
Each line names hits and unclear results; the compound was inactive in the other large screens. The list is not random: actives were taken first. Their share in the collection is about 19%. Calls follow the shape of the dose curve; as a rule, active = well fitted curve in the direction sought with a large enough effect; inconclusive = small, poorly fitted or top-dose-only effect, or another doubt; inactive = no such curve, though single readings can be large; an effect the other way counts as inactive or inconclusive.

Cc1cc(C)n(-c2nnc3n2N=C(c2c[nH]c4ccccc24)CS3)n1	DT40 TDP1 no CPT 15µM, KB-V1 cytotox inconclusive, KB-3-1 tox 7.3µM, HT1080 IDH1KD tx 15µM, HT1080-NT tox inconclusive, DT40 TDP1 CPT 21µM
O=c1cc(CNc2ccc(Br)cc2)nc2sccn12	DT40 TDP1 no CPT inconclusive, DT40 TDP1 CPT inconclusive
COc1ccc(NC(=O)c2cc([N+](=O)[O-])ccc2N2CCCC2)cc1	KB-3-1 tox inconclusive
Cc1ccc(S(=O)(=O)N2CCC(C(=O)OCC(=O)N(Cc3ccccc3)C(C)C)CC2)cc1C	DT40 TDP1 no CPT inconclusive
O=C(CSc1ccc(Cl)cc1)NC(=O)NCc1ccco1	DT40 TDP1 no CPT inconclusive, DT40 TDP1 CPT 16µM
COC(=O)N/N=C/c1cn(Cc2ccccc2Cl)c2ccccc12	DT40 TDP1 no CPT 20.6µM, HT1080 IDH1KD tx inconclusive, DT40 TDP1 CPT 18.4µM
CCOc1ccc(N2C(=O)S/C(=C\c3ccc(O)c(OCC)c3)C2=O)cc1	DT40 TDP1 no CPT 16µM
CCCn1c(SC(C)C(=O)NCC2CCCO2)nc2sc(CC)cc2c1=O (stereo not drawn)	DT40 TDP1 no CPT inconclusive (no result: KB-V1 cytotox, KB-3-1 tox)
Cn1c(/C=C/c2cccc(Br)c2)nc2ccccc2c1=O	DT40 TDP1 no CPT inconclusive, KB-V1 cytotox inconclusive, KB-3-1 tox inconclusive, HT1080 IDH1KD tx inconclusive, HT1080-NT tox inconclusive, DT40 TDP1 CPT 29.1µM
COc1cc([N+](=O)[O-])cc2cc(C(=O)N3CCCC3)c(=O)oc12	KB-3-1 tox inconclusive
O=C(COc1nsnc1N1CCOCC1)Nc1ccc(Br)cc1	DT40 TDP1 no CPT 21µM, DT40 TDP1 CPT inconclusive
CCOc1ccc(OCCC(=O)OCC(=O)Nc2cccc(S(=O)(=O)N3CCCCC3)c2)cc1	DT40 TDP1 no CPT inconclusive, DT40 TDP1 CPT inconclusive
COc1ccc(S(=O)(=O)Nc2cc(SCC(=O)O)c(O)c3ccccc23)cc1	DT40 TDP1 no CPT 5.17µM, KB-V1 cytotox inconclusive, KB-3-1 tox inconclusive, HT1080-NT tox inconclusive, DT40 TDP1 CPT 3.26µM
CCOc1ccc(NC(=O)CC2SC(=O)N(c3ccccc3)C2=O)cc1 (stereo not drawn)	DT40 TDP1 no CPT 2.9µM, DT40 TDP1 CPT 1.2µM
COCCN(C(=O)COC(=O)CNC(=O)c1cccs1)c1c(N)n(Cc2ccccc2)c(=O)[nH]c1=O	none
COc1ccc(S(=O)(=O)Oc2ccc3c(c2)O/C(=C\c2cccnc2)C3=O)cc1	DT40 TDP1 no CPT 15µM, DT40 TDP1 CPT inconclusive
CCOc1ccc2nc(SC3CC(=O)N(c4ccc(OC)cc4)C3=O)sc2c1 (stereo not drawn)	DT40 TDP1 no CPT 4.61µM, HT1080 IDH1KD tx inconclusive, HT1080-NT tox inconclusive, DT40 TDP1 CPT 2.91µM
CCC(C)(C)c1nnc(NC(=O)c2cccc([N+](=O)[O-])c2)s1	KB-V1 cytotox 21µM
COc1ccc(CNC(=O)C2Cc3c(-c4ccccc4Oc4ccccc4)ccnc3O2)cc1OC (stereo not drawn)	DT40 TDP1 no CPT 21µM, KB-V1 cytotox 15µM, KB-3-1 tox inconclusive, HT1080-NT tox inconclusive, DT40 TDP1 CPT 18µM
CC(=O)Nc1ccc(C(=O)N2CCCCC2c2cc(C(=O)NCc3cccnc3)no2)cc1 (stereo not drawn)	none
CC(=O)OC[C@H]1O[C@@H](Sc2cccc3cccnc23)[C@H](OC(C)=O)[C@@H](OC(C)=O)[C@@H]1OC(C)=O	DT40 TDP1 no CPT inconclusive, DT40 TDP1 CPT inconclusive
O=S1(=O)N=C(c2ccccc2)c2ccccc21	none
Cc1nnc(C)c2c(C)n(-c3ccccc3)c(C)c12	DT40 TDP1 no CPT 23.1µM, DT40 TDP1 CPT 23.1µM
CCOC(=O)Cc1csc(NC(=O)Nc2ccc(Cl)cc2)n1	DT40 TDP1 no CPT 16µM, KB-V1 cytotox inconclusive, HT1080 IDH1KD tx inconclusive, HT1080-NT tox inconclusive, DT40 TDP1 CPT 21µM
Cc1cc(C)n(-c2nc3ccccc3c(=O)n2OCC(=O)Nc2c(C)cccc2C)n1	DT40 TDP1 no CPT 18.4µM, DT40 TDP1 CPT inconclusive
COc1cccc(CN2CCN(C(=S)NCc3ccc(Cl)cc3)CC2)c1	DT40 TDP1 no CPT 20.6µM, DT40 TDP1 CPT inconclusive
Cn1c(=O)c2c(ncn2CCOc2ccc(Br)cc2)n(C)c1=O	DT40 TDP1 no CPT 16µM, KB-V1 cytotox inconclusive, DT40 TDP1 CPT inconclusive
CCN(CCCNC(=O)c1cc2cc3ccc(OC)cc3nc2s1)c1cccc(C)c1	DT40 TDP1 no CPT inconclusive, DT40 TDP1 CPT inconclusive (no result: HT1080 IDH1KD tx, HT1080-NT tox)
O=C1NC(=O)/C(=C/c2cccc([N+](=O)[O-])c2)N1	KB-3-1 tox inconclusive
CC(C)(C)SCCNC(=O)Nc1ccccc1	none
COc1ccc(OC)c(-c2noc(N3CCN(c4cccc(C)c4C)CC3)n2)c1	KB-V1 cytotox inconclusive, KB-3-1 tox inconclusive (no result: HT1080 IDH1KD tx, HT1080-NT tox)
COc1c2ccc(C(=O)NCCCCc3ccccc3)cc2nn1C	KB-V1 cytotox inconclusive
Cn1c(CNC(=O)CSc2n[nH]c(-c3ccccc3Cl)n2)nc2ccccc21	none (no result: HT1080 IDH1KD tx, HT1080-NT tox)
O=[N+]([O-])c1ccc(F)c(CN2CCN(c3ncc(Cc4ccccc4)cn3)CC2)c1	DT40 TDP1 no CPT 21µM, KB-V1 cytotox inconclusive, KB-3-1 tox inconclusive, DT40 TDP1 CPT inconclusive
CN(C)C(=O)CSc1nnc([C@H](Cc2c[nH]c3ccccc23)NC(=O)OC(C)(C)C)o1	KB-V1 cytotox 13µM
CC(C)C(=O)Nc1cccc(COc2ccccc2CN(Cc2ccccc2)C(=O)OC(C)(C)C)c1	DT40 TDP1 no CPT 23µM, KB-V1 cytotox inconclusive, KB-3-1 tox inconclusive, DT40 TDP1 CPT inconclusive
Cc1noc(C)c1-c1cncnc1Nc1ccccc1	none (no result: KB-V1 cytotox, KB-3-1 tox, HT1080 IDH1KD tx, HT1080-NT tox)
CCOC(=O)Cc1csc(N/N=C/c2ccc(Cl)cc2)n1	none
COc1ccc(CCNC(=O)c2ccc(CS(=O)Cc3ccc(C)cc3)o2)cc1OC (stereo not drawn)	DT40 TDP1 CPT inconclusive
O=C(OCc1ccc([N+](=O)[O-])cc1Cl)c1cnccn1	none
O=C(O)CC(c1ccccc1)c1ccc2c(c1)OCO2 (stereo not drawn)	none
CCN(CCCNC(=O)c1cc2cc3ccc(OC)cc3nc2s1)c1ccccc1	DT40 TDP1 no CPT 20.6µM, DT40 TDP1 CPT 16.4µM (no result: KB-V1 cytotox, KB-3-1 tox, HT1080 IDH1KD tx, HT1080-NT tox)
